Growth data for 40 compounds are collected here from PubChem BioAssay (NCI).

Values joined by “and” are separate entries in the source; they are usually repeats but may differ in a detail not shown here. Identical values can stand only once. The panel holds about 83,000 compounds, 20% with a hit somewhere; the sample as a whole holds those more often.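 How to read the values: 0–100, growth inhibition (40 = 60% inhibited); 0, no net growth; -100 to 0, cell death (-40 = 40% of starting cells died; -100 = all dead).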 Unmarked numbers belong to inactive results. Active and inactive are the calls of the source. *1 amine or outer side, *2 acyl side, *3 side chain or, on linkers, in order; H or OH if unused. Where a SMILES comes first, the peptide text is derived from it. [ ]: non-standard residue; d: D form. The star is where a group is joined. X5 = CCC(=O)CC1CC(C)CC(C(=O)[*:2])N1[*:1]; X4 = CCCCCCCCC(C)C(=O)*; Aib = CC(C)(N)C(=O)O; X6 = CC(CN(C)CCO)N*

In this assay the test system is SK-MEL-5 melanoma. As to the kind of experiment: NCI-60 one-dose screen, 48 h (100 = growth as untreated, 0 = no growth, -100 = all killed). The note with it: 10 µM unless noted. As to the method:
Growth inhibition of the SK-MEL-5 human tumor cell line is measured as a screen for anti-cancer activity. Cells are grown in 96 well plates and exposed to the test compound for 48 hours. Compounds are tested at a single concentration, which is 10^-5 M for most compounds. The reported endpoint is percent growth (GI% or GIPRCNT), where numbers from 0 - 100% represent growth inhibition, and numbers from -100% - 0 represent cell death. For example, a value of 40 represents 60% growth inhibition. A value of 0 means no net growth occurred over the course of the experiment. A value of -40 indicates 40% of cells at the beginning of the experiment died by the end of the experiment. A value of -100 means all cells are dead at the end of the experiment.
NCI-60 Human Tumor Cell Lines Screen was performed using the standard one-dose NCI protocol, which is described in more detail at https://dtp.cancer.gov/discovery_development/nci-60/default.htm.
Compounds with GIPRCNT values below 10 were considered active. Activity score was based on GIPRCNT using the following formula: […]
Score is 0 for GIPRCNT values of 100 or above, 50 for GIPRCNT values of 0, and 100 for GIPRCNT values of -100.
For `CCCCCCCCCCCCCCCc1ccc(C(=O)C[n+]2ccccc2)cc1`, the growth was -31.6% (active).
Turning to `OC(c1cc(-c2ccc(C(F)(F)F)cc2)nc(C(F)(F)F)c1)C1CCCCN1` (stereo not given), the growth was -91.6% (active) and -98.8% (active) and 6.65% (active).
In the case of `CCCCCCCCCCCC[n+]1ccccc1` (tested in a mixture with another compound) it was -98.5% (active).
The result for `OCCOSCCO` reads 101%; that for `CCCCC(CCc1ccc([N+](=O)[O-])cc1)(C(C)=O)C(=O)OCC` (stereo not given), 93.2%; that for `NC(=S)N/N=C\c1nccc2c(C(F)(F)F)cccc12`, -41.5% (active).
In the case of `O=C(Cc1nc2cc(Cl)c(Cl)cc2nc1CC(=O)c1ccccc1)c1ccccc1` it was 90.3%; in that of `Cn1c(-c2ccccc2)c(/C=C/C2=[N+](C)c3ccccc3C2(C)C)c2ccccc21`, -98.4% (active); in that of `CCCCCCCCCCCCCCCCCC1=NCCCN1CCO`, 103%.
For `CCC(=O)c1cc([N+](=O)[O-])c(Br)s1`, the growth is 98.9%.
The result for `Nc1nc(N)c2cc(Sc3cccc(C(F)(F)F)c3)ccc2n1` reads 21.4%; that for `CC(C)(C)c1ccc(O)c(-c2ccccc2)c1`, 116%; that for `COc1cc(/C=C2\SC(=S)N(/C=C/c3nc4ccccc4[nH]c3=O)C2=O)cc(OC)c1OC`, 82.7%.
The result for `Cc1ccc(/C=C2\CNC/C(=C\c3ccc(C)cc3)C2=O)cc1` reads -96.7% (active).
The result for `CCCOC(=O)c1nc(N(CC2CCCCC2)C(=O)NC)sc1/N=C/c1ccccc1` reads -11.9% (active).
Take `NC1=C(Br)C(=O)c2ncccc2C1=O`: the growth was -98.3% (active).
In the case of `CN=C(N)N/N=C(\c1ccccc1)c1ccc(Br)cc1` it was -36.7% (active).
In the case of `O=C1C=CC(O)=CC1=P(c1ccccc1)(c1ccccc1)c1ccccc1` it was 95.7%; in that of `Cc1ccc(NC2=CC(=O)C(=O)c3ccccc32)cc1`, -98.4% (active); in that of `COC(=O)C(=[N+]=[N-])C(=O)c1ccc([N+](=O)[O-])o1`, 93.6%.
`O=C(c1ccccc1)c1ccc(O)c2ncccc12`: the growth is 26.8%.
The result for `CC1(O)CCCCCC1` reads 101%.
In the case of `CCOC(=O)c1c(C)[nH]c2ccc(O)cc12` it was 101%.
For `Nc1ccc(C(=O)/C=C/c2ccccc2)cc1`, the growth is 102%.
Regarding `O=[N+]([O-])c1ccc(N2CCN(Cc3ccccc3)CC2)c2c1no[n+]2[O-]`, the growth was 38.1%.
For the compound `Oc1ccc2ccccc2c1N=Nc1ccccn1`, the growth was 23.7%.
Take `Cc1oc2c(C)c3oc(=O)cc(C)c3cc2c1CCl`: the growth was 77.6%.
The result for `CCCCCCCCC(C)C(=O)N1CCCC1C(=O)N1C(CC(=O)CC)CC(C)CC1C(=O)NC(C)C(=O)NC(C)(C)C(=O)NC(C)(C)C(=O)NC(C(=O)NC(C)C(=O)NC(C)(C)C(=O)NC(C)(C)C(=O)NC(C)CN(C)CCO)C(C)CC` (stereo not given) (X4-P[X5]A[Aib][Aib]IA[Aib][Aib]-X6; configuration not given here) reads -85.3% (active).
For `S=C(S)OCN1CCOCC1`, the growth is 101%.
In the case of `Oc1ccc2ccccc2c1N=Nc1nccs1` it was 74.7%; in that of `C/C(=N\NC(=S)N1CC2CCC(CC2)C1)c1ccccn1`, -68.3% (active); in that of `Nc1cc(-c2ccccc2)ccc1O`, 118%.
The result for `COc1ccc2c(c1OC)OCC(CN(C)C)C2=O` (stereo not given) reads 101%; that for `O=[N+]([O-])CC(O)c1ccccc1` (stereo not given), 103%; that for `S=C=Nc1ccc(N2CCOCC2)cc1`, 98.2%.
In the case of `O=C(Nc1ccc(Cl)c(Cl)c1)OCc1ccco1` it was 30.6%; in that of `CCCCCCCCCCCC(=O)OC(C)C(=O)NCCCC` (stereo not given), 102%.
In the case of `OC(Cc1cc(CC(O)(C(F)(F)F)C(F)(F)F)nc(CC(O)(C(F)(F)F)C(F)(F)F)c1)(C(F)(F)F)C(F)(F)F`, the growth was -83.3% (active).
The result for `O=C1/C(=C/c2ccccc2)CCC/C1=C\c1ccccc1` reads 86.7%; that for `C[C@@]1(CO)[C@H](O)CC[C@@]2(C)[C@H]1CC[C@H]1C[C@@H]3C[C@@]12CC[C@@]3(O)COC(=O)CN`, -43.8% (active).
